Experimental data: PubChem BioAssay AID1159580 (chemical genetic matrix, 2015)
Hit rate of the full screen: of about 5,500 compounds, about 2,000 (36%) were called active. Another 18% or so got no clear call; they are omitted. Cut-off read from the data, not from the text of the source: active = normalized growth mostly below about 0.91 (no sharp cut-off); inconclusive = no clear call, values can overlap the other calls; inactive = mostly above about 0.92. The list shows a part of the results.

Experiment: chemical genetic growth profiling, strain panel (AID 1159580);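 note: tested at 20 µM; growth read once vehicle control cultures reached saturation at 30 °C; 1 = growth at the plate median or of vehicle wells; lower values mean less growth of the strain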
Conditions: S. cerevisiae deletion strains, growth OD

Measured: normalized growth

COC1=CC(=O)C(C(=O)c2ccccc2)=CC1=O
inactive: locus YAL021C, strain ccr4, active compounds read low 1.01 | locus YAL026C, strain drs2, active compounds read low 0.992 | locus YAL030W, strain snc1, active compounds read low 0.993 | locus YBL061C, strain skt5, active compounds read low 1.01 | locus YBR009C, strain hhf1, active compounds read low 0.977 | locus YBR023C, strain chs3, active compounds read low 0.988 | locus YBR171W, strain sec66, active compounds read low 0.978 | locus YBR231C, strain swc5, active compounds read low 0.972 | locus YBR279W, strain paf1, active compounds read low 0.991 | locus YCL011C, strain gbp2, active compounds read low 0.971 | locus YCL016C, strain dcc1, active compounds read low 0.977 | locus YCL061C, strain MRC1, active compounds read low 0.978 | locus YCL069W, strain vba3, active compounds read low 0.996 | locus YCR088W, strain abp1, active compounds read low 0.987 | locus YDL005C, strain med2, active compounds read low 0.966 | locus YDL040C, strain nat1, active compounds read low 0.981 | locus YDR001C, strain nth1, active compounds read low 0.964 | locus YDR069C, strain doa4, active compounds read low 0.965 | locus YDR137W, strain rgp1, active compounds read low 0.938 | locus YDR159W, strain sac3, active compounds read low 0.949 | locus YDR195W, strain ref2 0.964 | locus YDR297W, strain sur2, active compounds read low 0.967 | locus YDR334W, strain swr1, active compounds read low 0.96 | locus YDR335W, strain msn5, active compounds read low 0.97 | locus YDR392W, strain spt3, active compounds read low 0.98 | locus YEL003W, strain gim4, active compounds read low 0.976 | locus YEL037C, strain rad23, active compounds read low 0.986 | locus YEL061C, strain CIN8 (second series), active compounds read low 0.98 | locus YER015W, strain faa2, active compounds read low 0.98 | locus YER016W, strain bim1, active compounds read low 0.974 | locus YER111C, strain swi4, active compounds read low 0.973 | locus YER155C, strain BEM2 (second series), active compounds read low 0.975 | locus YFR010W, strain ubp6, active compounds read low 0.993 | locus YGL167C, strain pmr1, active compounds read low 0.975 | locus YGL173C, strain kem1, active compounds read low 1 | locus YGL227W, strain vid30, active compounds read low 0.986 | locus YGL240W, strain doc1, active compounds read low 0.955 | locus YGL253W, strain hxk2, active compounds read low 0.987 | locus YHR013C, strain ard1, active compounds read low 0.967 | locus YHR027C, strain rpn1, active compounds read low 0.966 | locus YHR030C, strain SLT2, active compounds read low 1.02 | locus YHR079C, strain IRE1, active compounds read low 1.02 | locus YHR142W, strain chs7, active compounds read low 0.996 | locus YJL092W, strain hpr5, active compounds read low 0.968 | locus YJL095W, strain BCK1 (second series), active compounds read low 0.971 | locus YJL095W, strain BCK1, active compounds read low 1.02 | locus YJL115W, strain asf1, active compounds read low 0.956 | locus YJL129C, strain trk1, active compounds read low 0.941 | locus YJL154C, strain vps35, active compounds read low 0.974 | locus YJL164C, strain tpk1, active compounds read low 0.988 | locus YJL166W, strain qcr8, active compounds read low 1.01 | locus YJR066W, strain TOR1, active compounds read low 0.94 | locus YKL160W, strain elf1, active compounds read low 0.991 | locus YKR026C, strain gcn3, active compounds read low 0.993 | locus YKR091W, strain srl3, active compounds read low 0.97 | locus YLL001W, strain dnm1, active compounds read low 0.972 | locus YLL026W, active compounds read low 1 | locus YLL041C, strain sdh2, active compounds read low 0.98 | locus YLR027C, strain aat2, active compounds read low 0.976 | locus YLR113W, strain HOG1, active compounds read low 1.02 | locus YLR221C, strain rsa3, active compounds read low 0.988 | locus YLR258W, strain gsy2, active compounds read low 0.997 | locus YLR262C, strain YPT6 (second series), active compounds read low 0.975 | locus YLR320W, strain mms22, active compounds read low 0.981 | locus YLR342W, strain FKS1, active compounds read low 0.983 | locus YLR357W, strain rsc2, active compounds read low 0.946 | locus YLR370C, strain arc18, active compounds read low 0.959 | locus YLR384C, strain iki3, active compounds read low 0.979 | locus YML120C, strain ndi1, active compounds read low 1 | locus YMR058W, strain fet3, active compounds read low 0.966 | locus YMR125W, strain sto1, active compounds read low 0.987 | locus YMR129W, active compounds read low 1 | locus YMR205C, strain PFK2, active compounds read low 1 | locus YMR231W, strain pep5, active compounds read low 0.991 | locus YNL071W, strain lat1, active compounds read low 0.985 | locus YNL183C, strain NPR1, active compounds read low 0.969 | locus YNL209W, strain ssb2, active compounds read low 0.977 | locus YNL248C, strain rpa49, active compounds read low 0.992 | locus YNL322C, strain KRE1 (second series), active compounds read low 0.965 | locus YNR049C, strain mso1, active compounds read low 0.964 | locus YOR001W, strain rrp6, active compounds read low 0.975 | locus YOR070C, strain gyp1, active compounds read low 0.977 | locus YOR080W, strain dia2, active compounds read low 1 | locus YOR083W, strain WHI5, active compounds read low 0.991 | locus YOR106W, strain vam3, active compounds read low 0.992 | locus YOR231W, strain MKK1, active compounds read low 1.04 | locus YOR265W, strain rbl2, active compounds read low 0.986 | locus YOR270C, strain vph1, active compounds read low 1.01 | locus YOR290C, strain snf2, active compounds read low 0.965 | locus YPL051W, strain arl3, active compounds read low 0.984 | locus YPL078C, strain atp4, active compounds read low 0.975 | locus YPL106C, strain sse1, active compounds read low 0.927 | locus YPL240C, strain hsp82, active compounds read low 0.977 | locus YPL256C, strain CLN2, active compounds read low 1.04
